From PubChem BioAssay
CRE Fsk mod: alters forskolin-stimulated CRE reporter signaling in CHO cells | CHO CRE-bla reporter (cAMP response element driving beta-lactamase), forskolin EC10, beta-lactamase ratio | Potency, µM (highest dose often 38.2 µM), inactives show top-dose activity change, negative = inhibition, usual class: activators | 71,000 compounds, 2.5% hits | AID 662; active = well fitted activation curve with a large enough effect in the signal ratio, with a control signal flat, not every such curve was filed as active; inconclusive = small, poorly fitted or top-dose-only effect, or effect the other way, or a change in a side signal; the % refers to the signal ratio; also: % of control where 0% means no effect
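The 460nm/530nm emission ratio after CCF4 loading defined %Activity, from which AC50 values were obtained. CRE-bla CHO cells received compound dilution series together with an EC10 level of NKH 477 for 3 hours at 37 degrees Celsius.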
ERK AVP inh: vasopressin-driven ERK pathway inhibition. Potency, µM (top dose mostly 57.5 µM), without a hit: at the top dose activity, negative = inhibition, actives largely listed as inhibitors. 72,000 compounds, 0.99% hits. HEK293-V1b, vasopressin-stimulated pERK AlphaScreen; also: % is scaled to controls: 0 for no effect and ±100 for the full control effect; nearly all actives have a fitted effect of over 55% in size
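HEK293 cells stably expressing V1b receptor, seeded overnight in 1% FBS, were treated with compounds for 30 min at 37C, then stimulated 5 min with 25 nM vasopressin; phospho-ERK read by AlphaScreen SureFire after lysis.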
TSHR ag: activates the human thyroid stimulating hormone receptor | P16473 | HEK293-CNG-TSHR cells (CNG channel as cAMP sensor), membrane potential dye, cAMP | Potency, µM (titrated, usually from 57.1 µM), without a hit: at the top dose activation, actives largely listed as activators | 73,000 compounds, 0.48% hits | AID 926; active = well fitted activation curve with a large enough effect in the main read-out, with a control signal flat, not every such curve was filed as active; inconclusive = small, poorly fitted or top-dose-only effect, or a change in a side signal; inactive = no such curve, though single readings can be large or run the other way; % of control where 0% means no effect;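 also: the control signal comes from parental cells without the receptor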
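cAMP rise detected as CNG-channel membrane depolarization by fluorescent dye (emission 590 nm), 30 min after compound, following 60 min dye loading containing 100 uM RO 20-1724 at room temperature. Cells: TSHR/CNG HEK 293, with parental CNG HEK 293 as control.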
Tau fil binding: binders of human tau filaments; P10636; recombinant tau filaments, thioflavin S fluorescence, 15 h; filaments grown with octadecylsulfate alongside compound; Potency, µM (top dose mostly 57.1 µM), for inactives: at the highest dose activity change, negative = inhibition; 71,000 compounds, 2% hits; AID 596;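 also: % is scaled to controls: 0 for no effect and ±100 for the full control effect; actives lower thioflavin S fluorescence by blocking filaments or displacing dye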
Target sequence (P10636 whole entry, looked up): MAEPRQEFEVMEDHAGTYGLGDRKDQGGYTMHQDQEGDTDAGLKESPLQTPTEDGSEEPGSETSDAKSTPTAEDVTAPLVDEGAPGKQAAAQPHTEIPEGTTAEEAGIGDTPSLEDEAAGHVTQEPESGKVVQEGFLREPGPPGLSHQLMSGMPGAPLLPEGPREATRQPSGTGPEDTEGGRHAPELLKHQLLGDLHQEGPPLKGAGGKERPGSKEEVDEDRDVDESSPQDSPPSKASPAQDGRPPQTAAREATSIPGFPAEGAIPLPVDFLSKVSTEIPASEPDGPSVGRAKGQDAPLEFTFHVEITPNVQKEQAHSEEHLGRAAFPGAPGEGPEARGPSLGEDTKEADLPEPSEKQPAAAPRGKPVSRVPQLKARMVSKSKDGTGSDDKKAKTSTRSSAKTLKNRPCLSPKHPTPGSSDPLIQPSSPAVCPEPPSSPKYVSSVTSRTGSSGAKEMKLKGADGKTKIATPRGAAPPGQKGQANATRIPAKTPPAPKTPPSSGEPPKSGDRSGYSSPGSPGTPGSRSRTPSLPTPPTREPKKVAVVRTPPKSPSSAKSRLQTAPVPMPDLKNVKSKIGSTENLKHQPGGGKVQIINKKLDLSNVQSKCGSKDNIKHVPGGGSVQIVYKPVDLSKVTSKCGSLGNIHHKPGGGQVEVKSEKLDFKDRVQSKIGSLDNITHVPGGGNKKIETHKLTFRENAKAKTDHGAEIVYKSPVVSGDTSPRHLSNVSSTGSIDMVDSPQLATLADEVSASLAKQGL
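Quantitative HTS: thioflavine S signal from ODS-induced tau filaments, excited at 450 nm, emission 510 nm. Conditions: 1 uM tau, 30 uM ODS, 15 h at 37 C, pH 7.4.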
HEK293 cAMP cs: counter-screen for TSHR agonists: cAMP increase in parental HEK293. Potency, µM (titrated, usually from 57.1 µM), without a hit: at the highest dose activation, actives largely listed as activators. parental HEK293 CNG cAMP sensor, membrane potential fluorescence. 73,000 compounds, 2.5% hits. AID 938; also: % of control where 0% means no effect; nearly all actives have a fitted effect of over 55% in size
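Parental HEK 293 cells stably expressing a modified CNG channel (no TSHR) report cAMP rise as membrane depolarization. Membrane potential dye with 100 uM RO 20-1724 was loaded for 60 min at room temperature, then compound added for 30 min; fluorescence read at 590 nm.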
An asterisk follows results filed as active; [ ] = another dose, or the depositor's remark. Sampled rows, rich in hits. Any-hit rate of the full collection: about 7.4%. Unless noted, calls follow the shape of the dose curve; as a rule, active = well fitted curve in the direction sought with a large enough effect; inconclusive = small, poorly fitted or top-dose-only effect, or another doubt; inactive = no such curve, though single readings can be large; an effect the other way counts as inactive or inconclusive. Potency is read from the fitted curve at half-maximal effect.

What do the screens show for `Cc1nn(-c2ccc(F)cc2)c2sc(C(=O)OC3CCOC3=O)cc12` (configuration not stated)?
CRE Fsk mod: inconclusive; ERK AVP inh: -21%; TSHR ag: inconclusive; Tau fil binding: 3%; HEK293 cAMP cs: inconclusive

How did CC(=O)C=NCC(=O)O do in these assays?
CRE Fsk mod: -2%[7.6 µM]; ERK AVP inh: 1%[11.5 µM]; TSHR ag: 6%[11.4 µM]; Tau fil binding: 10%[11.4 µM]; HEK293 cAMP cs: 2%[11.4 µM]

What do the screens show for `COc1ccccc1N1CCN(C(c2ccc(C)cc2)c2nnnn2C(C)C)CC1` (configuration not stated)?
CRE Fsk mod: -4%; ERK AVP inh: -14%; TSHR ag: inconclusive; Tau fil binding: -7%; HEK293 cAMP cs: 16µM*

Results for Nc1nc(Cl)nc2c1ncn2[C@@H]1O[C@H](CO)[C@@H](O)[C@H]1O ?
ERK AVP inh: 10µM*

What do the screens show for `CNc1ccccc1C(C)(C)c1cc(-c2ccco2)n[nH]1`?
CRE Fsk mod: 20%; ERK AVP inh: -10%; Tau fil binding: 32µM*; HEK293 cAMP cs: 25%

How did COCCNC(=O)CN(C(=O)Cn1nnc2ccccc21)c1ccccc1 do in these assays?
CRE Fsk mod: -1%; ERK AVP inh: -12%; TSHR ag: 0%; Tau fil binding: 7%; HEK293 cAMP cs: -3%

Results for CCN1C(=O)[C@@H]2[C@H]3C(=CC[C@H]2C1=O)C(=O)[C@H]1OC1[C@H]3O (some centres not stated) ?
ERK AVP inh: 29%[11.5 µM]; TSHR ag: -8%[11.4 µM]; HEK293 cAMP cs: 6%[11.4 µM]

How did FC(F)(F)c1cc(-c2ccco2)nc(NCc2cccnc2)n1 do in these assays?
CRE Fsk mod: 18%; ERK AVP inh: inconclusive; TSHR ag: inconclusive; Tau fil binding: 20µM*; HEK293 cAMP cs: 25µM*

Results for C[C@H]1CC[C@@H]2[C@@H](C)[C@H]3[C@H](C[C@H]4[C@@H]5CC=C6C[C@@H](O[C@]7(O[C@H]8O[C@@H](C)[C@@H](O)[C@@H](O)[C@@H]8O)C[C@@H](O[C@@H]8O[C@H](CO)[C@@H](O)[C@H](O)[C@@H]8O)[C@@H](O)[C@H](CO)O7)CC[C@]6(C)[C@H]5CC[C@@]34C)N2C1 ?
CRE Fsk mod: 2%[17.1 µM]; ERK AVP inh: 32%[25.7 µM]; TSHR ag: 0%[25.6 µM]; Tau fil binding: 62%[25.6 µM]; HEK293 cAMP cs: 1%[25.6 µM]

How did Cc1ccc(NC(=O)CSc2nc3nc(C)cc(C)c3c(=O)[nH]2)cc1 do in these assays?
CRE Fsk mod: 3.2µM*; ERK AVP inh: -7%; Tau fil binding: 1%; HEK293 cAMP cs: 30%

How did N#Cc1nc(-c2cccc3ccccc23)oc1N1CCCCC1 do in these assays?
CRE Fsk mod: 28%; ERK AVP inh: -1%; TSHR ag: 7%; Tau fil binding: -16%; HEK293 cAMP cs: 12%

How did COc1cccc2cc3c(=O)n(-c4ccccc4)nc-3oc12 do in these assays?
CRE Fsk mod: 2%; ERK AVP inh: inconclusive; TSHR ag: -9%; Tau fil binding: 16µM*; HEK293 cAMP cs: 6%

Results for COc1c(N2C[C@@H]3CCCN[C@H]3C2)c(F)cc2c(=O)c(C(=O)O)cn(C3CC3)c12 ?
ERK AVP inh: 27%

How did CCCC[C@@H]1C[C@H]1C(NC(=O)c1ccccc1)c1ccc(C(F)(F)F)cc1 (some centres not stated) do in these assays?
CRE Fsk mod: 13%; ERK AVP inh: -6%; TSHR ag: inconclusive; Tau fil binding: -5%; HEK293 cAMP cs: 3.2µM*

Results for COc1cccc(-c2cn3nc(C)c(C)nc3n2)c1 ?
CRE Fsk mod: inconclusive; ERK AVP inh: -24%; TSHR ag: -14%; Tau fil binding: 10µM*; HEK293 cAMP cs: -5%

Results for Cn1c(C(=O)Nc2ccc3c(c2)OCCO3)cc2c(=O)n(C)c3ccccc3c21 ?
CRE Fsk mod: 0.4µM*; ERK AVP inh: -27%; TSHR ag: 6%; Tau fil binding: inactive; HEK293 cAMP cs: 0%

What do the screens show for `CCCSc1nc2c(cnn2-c2ccc(C)cc2)c(=O)[nH]1`?
CRE Fsk mod: 10µM*; TSHR ag: -1%[11.4 µM]; Tau fil binding: 186%; HEK293 cAMP cs: 5%

Results for CCOC(=O)c1nn(-c2ccc(OC)cc2)c(=O)c2c(NC(=O)c3ccco3)scc12 ?
CRE Fsk mod: inconclusive; ERK AVP inh: 22%; TSHR ag: 7%; Tau fil binding: -10%; HEK293 cAMP cs: 12%

Results for Cc1cccc(-c2noc(CN(C(=O)c3ccc(Br)o3)C(C)C)n2)c1 ?
CRE Fsk mod: 7%; ERK AVP inh: -7%; TSHR ag: inconclusive; Tau fil binding: -10%; HEK293 cAMP cs: inconclusive

How did COCCn1c(C(=O)N2CCCC2)cc2c1C[C@H]1CN(C(=O)c3ccccc3)[C@@](Cc3ccc(F)cc3)(C(=O)OC)[C@@H]21 do in these assays?
CRE Fsk mod: -15%; ERK AVP inh: -8%; TSHR ag: inconclusive; Tau fil binding: 2%; HEK293 cAMP cs: 13µM*

Results for Cc1cc(Cc2cc(C)c(N)cc2N)c(N)cc1N ?
CRE Fsk mod: -4%[7.6 µM]; ERK AVP inh: -14%[11.5 µM]; TSHR ag: 3%[11.4 µM]; Tau fil binding: 196%[11.4 µM]; HEK293 cAMP cs: 0%[11.4 µM]

What do the screens show for `CCCS(=O)(=O)N1CCN(C(=O)c2cccnc2)CC1`?
TSHR ag: 1%; HEK293 cAMP cs: -2%

What do the screens show for `COc1ccc(-c2nc3cnc(N(C)C)nc3n(C[C@H]3CCCO3)c2=O)cc1`?
CRE Fsk mod: 2µM*; ERK AVP inh: -17%; TSHR ag: 2%; Tau fil binding: 424%; HEK293 cAMP cs: 6%

Results for Cc1cc(C(=O)CSc2nnc(C3COc4ccccc4O3)n2C)c(C)n1-c1ccc(F)cc1 (configuration not stated) ?
CRE Fsk mod: 3%; ERK AVP inh: 25%; TSHR ag: inconclusive; Tau fil binding: 12%; HEK293 cAMP cs: 10µM*

Results for NCCNc1ncnc2ccc(Cl)cc12 ?
CRE Fsk mod: 6%[7.6 µM]; ERK AVP inh: -6%[11.5 µM]; TSHR ag: -7%[11.4 µM]; Tau fil binding: 0%[11.4 µM]; HEK293 cAMP cs: 7%[11.4 µM]

Results for O=c1c(-c2cccs2)nc2cncnc2n1Cc1ccc(F)cc1 ?
CRE Fsk mod: inconclusive; ERK AVP inh: 10%; TSHR ag: -10%; Tau fil binding: 25%; HEK293 cAMP cs: -1%

How did O=C(c1ccco1)N1c2ccccc2Sc2ccccc21 do in these assays?
CRE Fsk mod: -9%; ERK AVP inh: 22%; TSHR ag: inconclusive; Tau fil binding: -11%; HEK293 cAMP cs: 20µM*
